# Laboratory results: PubChem BioAssay AID720531 (The Scripps Research Institute Molecular Screening Center, 2013)
# In all, about 1,000 compounds went through this assay and about 270 (27%) were called active. These entries were drawn from the full list. A number with no mark means an inactive call. Cut-off read from the data, not from the text of the source: active = inhibition above about 14%; inactive = the rest.
# Target: Methyl-CpG-binding domain protein 2 (Homo sapiens) (UniProt Q9UBB5)
# Test: inhibitors of MBD2 binding to methylated DNA, confirmation, biochemical, TR-FRET, DNA-binding domain, human (AID 720531)
# Details: TR-FRET MBD2-DBD binding to methylated oligonucleotide; at 4.4 µM; stronger effect = higher value
# Methyl-CpG-binding domain protein 2 (Homo sapiens), sequence (Q9UBB5 whole entry, looked up, the tested form may be a part): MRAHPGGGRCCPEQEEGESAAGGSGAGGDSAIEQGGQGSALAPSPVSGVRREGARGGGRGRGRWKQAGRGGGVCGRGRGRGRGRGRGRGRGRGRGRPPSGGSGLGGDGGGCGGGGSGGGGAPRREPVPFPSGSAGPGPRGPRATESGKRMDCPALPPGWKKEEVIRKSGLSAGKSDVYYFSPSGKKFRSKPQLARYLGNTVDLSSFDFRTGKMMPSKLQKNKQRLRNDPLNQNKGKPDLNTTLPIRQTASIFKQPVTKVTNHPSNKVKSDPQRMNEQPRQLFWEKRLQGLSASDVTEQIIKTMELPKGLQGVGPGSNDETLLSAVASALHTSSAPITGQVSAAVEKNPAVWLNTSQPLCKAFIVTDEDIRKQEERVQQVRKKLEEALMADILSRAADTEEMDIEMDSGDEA
row,SMILES,inhibition
1,COc1ccc(N2C(=O)/C(=C/c3ccco3)C(=O)NC2=S)cc1,88.4% (active)
2,Cc1cc(/C=C2/C(=O)NC(=O)N(Cc3ccco3)C2=O)c(C)n1-c1ccc(C(=O)O)cc1,3.26%
3,O=C1NC(=O)N(Cc2ccco2)C(=O)/C1=C\c1ccc(-c2ccc(F)cc2)o1,4.49%
